Data on six molecules can be found in PubChem BioAssay.

Active and inactive are the calls of the source.

Experiment [1] deals with Human papillomavirus type 1a protein E7 (residues 44-93). The experiment is described as follows: small molecules binding HPV E7 44-93 – biochemical, small-molecule microarray, residues 44-93, 635 nm fluorescence, primary screen (AID 1108).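 Also: E7 fragment applied at 1 µg/mL in TBST for 1 h at 4 C; score combines spot fluorescence with its signal to noise ratio.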 Conditions: fluorescence 635 nm, higher = more signal.
Experiment [2] in a line: hepatitis C replication reporter changes, two-sided – Huh7 cells, luciferase reporter, HCV replication inhibitor project, primary screen (AID 1109).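 Also: huh7 hepatoma cells harbouring a luciferase neomycin HCV replicon reporter; luciferase luminescence as measure of HCV replicon replication; test concentration not given here.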 The following applies: Huh7 HCV replicon luciferase reporter, 48 h; higher = more signal. (In a reporter assay the amount or activity of a reporter protein is the signal.)
For experiment [3], the target named is Left-right determination factor 2 (Homo sapiens) (UniProt O00292). Description: small molecules binding LEFTY2 protein – biochemical, small-molecule microarray, 635 nm fluorescence scan, primary screen (AID 1110). Conditions: higher = more signal.
For experiment [4], the target named is Calmodulin-1 (Homo sapiens) (UniProt P0DP23). The experiment is described as follows: small molecules binding calmodulin-1 with EGTA – biochemical, small-molecule microarray, Cy5-labelled CALM1, profiling panel (AID 1111).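 Also: labelled calmodulin applied in Tris saline Tween buffer holding calcium plus EGTA and DTT.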 The following applies: Cy5-CALM1 binding fluorescence, higher = more signal.
Experiment [5] shares this target. The experiment is described as follows: small molecules binding Ca-loaded calmodulin-1 – biochemical, small-molecule microarray, Cy5-labelled CALM1, plus calcium, artefact control for SMM control-protein annotation, profiling panel (AID 1112).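 Also: score merges spot fluorescence with signal to noise from triplicate slides.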 The following applies: Cy5-CALM1 binding fluorescence, higher = more signal.
Experiment [6] in a line: probe aWnt5a binding to arrayed compounds – biochemical, biotinylated probe, 635/667 nm fluorescence, primary screen (AID 1113).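 Also: score merges 667 nm fluorescence intensity with signal-to-noise per printed feature.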 Conditions: small-molecule microarray, higher = more signal.
Experiment [7] can be described thus: probe aShh binding to arrayed compounds – biochemical, biotinylated probe, 635/667 nm fluorescence, primary screen (AID 1114).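 Also: probe is biotin-labelled aShh protein from a stem cell growth factor screen; measures binding of labelled protein to compounds printed on the slide; score merges feature fluorescence at 667 nm with signal-to-noise.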 The following applies: small-molecule microarray, higher = more signal.
Experiment [8] is described as follows: probe aNog binding to arrayed compounds – biochemical, biotinylated probe, 635/667 nm fluorescence, primary screen (AID 1115).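 Also: probe is biotinylated aNog protein used at 0.15 µg/mL for 1 h at 4 C; z-score combines 667 nm fluorescence of each spot with its signal to noise.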 Conditions: small-molecule microarray, higher = more signal.
Experiment [9] has as its target Torsin-1A-interacting protein 1 (Homo sapiens) (UniProt Q5JTV8). The experiment is described as follows: compound microarray binding of lysate hLAP1 – cell lysate, small-molecule microarray, COS7 lysate, 635/667 nm fluorescence, primary screen (AID 1116). Conditions: 635 nm fluorescence, higher = more signal.
In experiment [10] the target is Alpha-bungarotoxin (Bungarus multicinctus) (UniProt P60615). The experiment is described as follows: compounds binding labelled alpha-BTX control protein – biochemical, small-molecule microarray, Alexa647 label, 635/667 nm fluorescence, artefact control for SMM control protein annotation, profiling panel (AID 1117). The following applies: alpha-BTX-A647 binding fluorescence, higher = more signal.

The next experiment has as its target Albumin (Bos taurus) (UniProt P02769). The experiment is described as follows: compounds binding labelled BSA control protein – biochemical, small-molecule microarray, Alexa647 label, 635/667 nm fluorescence, artefact control for SMM control protein annotation, profiling panel (AID 1118).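 Also: score merges 667 nm emission intensity and signal-to-noise per printed compound spot.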 The following applies: BSA-A647 binding, fluorescence 635 nm, higher = more signal.

A short description of experiment [11]: probe aXIP binding to arrayed compounds – biochemical, NeuroSMM set, 635/667 nm fluorescence, primary screen (AID 1119).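 Also: probe is the protein aXip251-270 applied at 1 µg/mL to compound-printed slides; binding of probe to printed compounds measured as 667 nm fluorescence plus signal to noise.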 Conditions: small-molecule microarray, higher = more signal, called active from +8 up or from −8 down.
The nature of experiment [12]: probe aNOTCH3 binding on compound microarray – biochemical, small-molecule microarray, 635/667 nm fluorescence, primary screen (AID 1120).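 Also: probe is a biotin-tagged antibody raised against NOTCH3 rather than NOTCH3 protein; score merges spot fluorescence near 667 nm with spot signal to noise.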 Conditions: higher = more signal.
A short description of experiment [13]: probe aNOTCH2 binding on compound microarray – biochemical, small-molecule microarray, 635/667 nm fluorescence, primary screen (AID 1121).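 Also: score merges feature fluorescence read at 667 nm with its signal to noise.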 The following applies: higher = more signal.
The target of experiment [14] is Carbonic anhydrase 2 (Homo sapiens) (UniProt P00918). Description: compounds binding carbonic anhydrase 2 – biochemical, small-molecule microarray, Alexa647-labelled CAII, profiling panel (AID 1122). The following applies: CAII-A647 binding fluorescence, higher = more signal.
Experiment [15] in a line: COS7 lysate on small-molecule microarray, probe aHis, 635 nm (AID 1123).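 Also: z-score combines 667nm fluorescence intensity with signal-to-noise per printed compound spot.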 Conditions: COS7 cell lysate, fluorescence, higher = more signal.
A short description of experiment [16]: probe aLAP1 signal on lysate-treated microarray – cell lysate, small-molecule microarray, COS7 lysate, primary screen (AID 1124).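 Also: lysate comes from COS7 cells expressing LAP1 and is applied at 0.3 µg/mL; score merges spot fluorescence near 667 nm with signal-to-noise over triplicate slides.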 The following applies: probe aLAP1, fluorescence, higher = more signal.
The next experiment concerns Sam68 (KHDRBS1). Description: compounds binding KHDRBS1 protein – biochemical, small-molecule microarray, 635 nm fluorescence, primary screen (AID 1125).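 Also: score merges 667 nm channel intensity with signal to noise over triplicate slides.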 The following applies: higher = more signal.
Experiment [17] has as its system Chordin-like protein 2 (CHRDL2). The experiment is described as follows: compounds binding chordin-like 2 – biochemical, small-molecule microarray, 635 nm fluorescence, primary screen (AID 1126).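 Also: printed compound slides probed with Chrdl2 protein at 4 µg/mL for 1 h at 4 C; score merges 667 nm emission intensity with signal to noise over three replicate slides.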 The following applies: fluorescence 635 nm, higher = more signal.
The target of experiment [18] is Concanavalin-A (Canavalia ensiformis) (UniProt P02866). Description: compounds binding concanavalin A lectin – biochemical, small-molecule microarray, Alexa647 label, 635 nm, artefact control for SMM control protein annotation, primary screen (AID 1127).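 Also: z combines 667 nm emission intensity with signal-to-noise across three replicate slides.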 Conditions: ConA-A647 binding fluorescence, higher = more signal.
Chain of Concanavalin-A (Canavalia ensiformis) (P02866 whole entry, looked up): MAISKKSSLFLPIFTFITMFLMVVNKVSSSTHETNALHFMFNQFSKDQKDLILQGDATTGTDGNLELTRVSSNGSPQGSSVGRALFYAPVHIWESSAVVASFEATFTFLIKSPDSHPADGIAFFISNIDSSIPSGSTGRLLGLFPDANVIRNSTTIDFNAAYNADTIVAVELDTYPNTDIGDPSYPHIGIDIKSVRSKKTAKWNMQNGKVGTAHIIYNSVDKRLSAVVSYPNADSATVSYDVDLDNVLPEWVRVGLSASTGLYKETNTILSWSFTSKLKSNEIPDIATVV

Chain of Torsin-1A-interacting protein 1 (Homo sapiens) (Q5JTV8 whole entry, looked up): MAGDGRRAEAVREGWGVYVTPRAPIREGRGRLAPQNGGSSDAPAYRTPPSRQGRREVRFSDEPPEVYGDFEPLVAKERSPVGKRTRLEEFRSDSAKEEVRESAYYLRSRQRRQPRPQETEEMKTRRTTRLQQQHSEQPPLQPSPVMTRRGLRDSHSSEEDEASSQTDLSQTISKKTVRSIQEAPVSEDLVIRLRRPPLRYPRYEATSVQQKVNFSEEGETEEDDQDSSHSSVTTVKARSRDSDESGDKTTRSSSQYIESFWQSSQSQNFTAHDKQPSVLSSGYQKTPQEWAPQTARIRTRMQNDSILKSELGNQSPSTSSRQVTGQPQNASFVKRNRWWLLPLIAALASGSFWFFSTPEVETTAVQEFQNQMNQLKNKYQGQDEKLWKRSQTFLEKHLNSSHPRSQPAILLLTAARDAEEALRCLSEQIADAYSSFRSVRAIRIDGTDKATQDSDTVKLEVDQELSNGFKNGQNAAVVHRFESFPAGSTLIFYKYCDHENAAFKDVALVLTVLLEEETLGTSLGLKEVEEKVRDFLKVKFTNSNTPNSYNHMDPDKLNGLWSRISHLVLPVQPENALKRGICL
Chain of Left-right determination factor 2 (Homo sapiens) (O00292 whole entry, looked up): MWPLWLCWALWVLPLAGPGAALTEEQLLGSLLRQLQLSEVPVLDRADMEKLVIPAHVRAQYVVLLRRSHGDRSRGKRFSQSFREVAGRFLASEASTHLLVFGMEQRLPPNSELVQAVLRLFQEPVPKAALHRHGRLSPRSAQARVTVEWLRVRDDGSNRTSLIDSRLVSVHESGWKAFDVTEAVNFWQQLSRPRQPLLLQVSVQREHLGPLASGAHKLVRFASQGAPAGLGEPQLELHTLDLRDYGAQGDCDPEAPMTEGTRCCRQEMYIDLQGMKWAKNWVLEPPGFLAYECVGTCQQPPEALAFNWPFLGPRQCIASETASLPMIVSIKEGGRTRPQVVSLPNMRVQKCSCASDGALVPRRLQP
Chain of Alpha-bungarotoxin (Bungarus multicinctus) (P60615 whole entry, looked up): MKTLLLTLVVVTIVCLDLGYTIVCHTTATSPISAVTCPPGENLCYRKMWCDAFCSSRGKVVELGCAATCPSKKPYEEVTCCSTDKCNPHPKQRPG
Chain of Albumin (Bos taurus) (P02769 whole entry, looked up): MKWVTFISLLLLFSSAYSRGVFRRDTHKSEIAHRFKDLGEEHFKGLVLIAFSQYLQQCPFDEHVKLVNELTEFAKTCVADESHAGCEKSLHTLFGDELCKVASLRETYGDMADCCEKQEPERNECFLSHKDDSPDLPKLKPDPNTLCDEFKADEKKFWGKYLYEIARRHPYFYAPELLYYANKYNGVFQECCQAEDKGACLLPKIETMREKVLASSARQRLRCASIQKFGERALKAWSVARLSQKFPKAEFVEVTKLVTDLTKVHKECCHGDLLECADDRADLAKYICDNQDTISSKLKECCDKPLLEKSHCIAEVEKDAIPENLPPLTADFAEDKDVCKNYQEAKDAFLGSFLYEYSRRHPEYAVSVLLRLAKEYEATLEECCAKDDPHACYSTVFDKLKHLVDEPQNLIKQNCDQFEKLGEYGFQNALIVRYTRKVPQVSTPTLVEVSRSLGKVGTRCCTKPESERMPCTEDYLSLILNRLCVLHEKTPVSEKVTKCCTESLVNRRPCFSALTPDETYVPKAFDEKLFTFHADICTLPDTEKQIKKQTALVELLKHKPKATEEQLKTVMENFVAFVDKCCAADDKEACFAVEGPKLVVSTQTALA

Regarding `COCCOC(=O)N1C(=O)[C@@]2(c3cc(C#Cc4ccc(OC)cc4)ccc31)[C@H](C(=O)Nc1nc3ccccc3s1)[C@H]1C(=O)O[C@H](c3ccccc3)[C@H](c3ccccc3)N1[C@@H]2c1ccccc1OCCO`, the composite z-score in experiment [1] is 0.773; in [3], 0.615; in experiment [4], 1.5; in experiment [5], 0.747; in experiment [6] it was -0.299; in experiment [7], -0.138. The composite z-score is -0.7 in experiment [8]; 0.188 in [9]; 0.968 in [10]; 0.545 with Albumin (Bos taurus); 0.124 in [12]; 0.159 in experiment [13]. The composite z-score in experiment [14] is 0.547; in [15], 0.874; in experiment [16] it was 0.304; in the experiment with Sam68 (KHDRBS1), 0.997; in experiment [17], 0.649; in [18], 1.11. The molecule further registered a z-score in experiment [2] of -1.43. In [11], the composite Z-score is -0.331 (inactive).
With `COCCn1c(C(=O)N2CCCC2)cc2c1C[C@H]1CN(C(=O)c3ccccc3)[C@@](Cc3ccccc3)(C(=O)OC)[C@@H]21`, the composite z-score is 1.51 in experiment [1]; 0.222 in experiment [3]; 1.89 in experiment [4]; 0.808 in experiment [5]; 0.869 in experiment [6]; 1.3 in experiment [7]. Moreover, the composite z-score turned out to be 2.73 in [8]; 1.12 in experiment [9]; 0.253 in [10]; 1.03 in the experiment with Albumin (Bos taurus); 0.676 in [12]; 0.6 in experiment [13]. In addition, the composite z-score in experiment [14] is 0.676; in [15], 3.14; in experiment [16], 0.403; in the experiment with Sam68 (KHDRBS1) it was 1.29; in [17], -0.133; in [18], 1.11. Also, in [2], the z-score was -0.976. In addition, the composite Z-score in [11] was 0.239 (inactive).
On to `C[C@@H](OCc1ccccc1)C1NC(=O)[C@@]23C(=O)N[C@@H](Cc4ccccc4)C2[C@H](C)[C@@]2(C)O[C@H]2C3/C=C/C/C=C\CNC(=O)[C@H](Cc2ccccc2)NC1=O` (stereo not given in full), for which the composite z-score in experiment [1] was -0.677; in [3] it was 0.226; in [4] it was -0.629; in experiment [5] it was -1.15; in experiment [6] it was -0.035; in experiment [7], -0.304. For the same molecule, the composite z-score was -0.289 in experiment [8]; 0.252 in experiment [9]; -0.753 in experiment [10]; 0.126 with Albumin (Bos taurus); -0.0026 in [12]; -0.153 in [13]. Further, the composite z-score is 0.618 in experiment [14]; 0.332 in [15]; -0.149 in [16]; -0.24 in the experiment with Sam68 (KHDRBS1); 0.665 in [17]; -0.052 in experiment [18]. Also, in experiment [2], the z-score is -0.963. Besides, the composite Z-score in experiment [11] is 0.069 (inactive).
Turning to `COc1ccc(C#Cc2ccc3c(c2)[C@]2(C(=O)N3)[C@H](C(=O)Nc3nc4ccccc4s3)[C@H]3C(=O)O[C@H](c4ccccc4)[C@H](c4ccccc4)N3[C@@H]2c2ccc(OCCO)cc2)cc1`, the composite z-score stood at 0.801 in [1]; 0.651 in experiment [3]; 2.19 in experiment [4]; 0.915 in experiment [5]; 0.0377 in experiment [6]; 0.337 in [7]. Further, the composite z-score is 0.302 in [8]; 2.08 in experiment [9]; 1.75 in experiment [10]; 0.789 with Albumin (Bos taurus); 0.109 in [12]; -0.0486 in [13]. Moreover, the composite z-score in experiment [14] amounted to 0.622; in [15], 2.46; in experiment [16], 0.816; with Sam68 (KHDRBS1), 1.31; in experiment [17], 0.254; in [18], 1.17. The z-score in experiment [2] was -2.03. Also, in experiment [11], the composite Z-score was 0.403 (inactive).
Consider `COCCCNC(=O)[C@@]1(Sc2ccc(C)cc2)CC(=O)N(C2CCCCC2)[C@@H]1c1ccc(CO)cc1I`, for which the composite z-score in experiment [1] is 1.01; in experiment [3], 0.816; in experiment [4] it was 0.99; in experiment [5], 0.565; in experiment [6], -0.0853; in [7], -0.0362. Moreover, the composite z-score in experiment [8] is -0.631; in experiment [9], 1.34; in experiment [10], 1.99; with Albumin (Bos taurus) it was 0.68; in experiment [12] it was 0.145; in experiment [13], -0.0096. Further, the composite z-score in experiment [14] worked out at 0.481; in experiment [15] it was 1.8; in experiment [16] it was 0.0839; in the experiment on Sam68 (KHDRBS1), 1.25; in experiment [17] it was 0.818; in experiment [18], 1.07. The molecule also registered a z-score in experiment [2] of -2.63. Also, in [11], the composite Z-score is 0.441 (inactive).
As to `COC(=O)[C@@]1(Cc2ccc(OC)cc2)[C@H]2c3cc(C(=O)N(C)C)n(Cc4ccsc4Br)c3C[C@H]2CN1C(=O)c1ccccc1`, the composite z-score is 0.835 in experiment [1]; -0.318 in experiment [3]; 1.01 in [4]; 0.511 in experiment [5]; 0.281 in [6]; 0.696 in [7]. The composite z-score in experiment [8] came to 1.61; in experiment [9] it was 2.24; in experiment [10] it was 0.177; with Albumin (Bos taurus), 0.968; in [12] it was 0.69; in experiment [13], 0.371. Besides, the composite z-score in [14] is 0.898; in experiment [15], 1.65; in experiment [16], 0.107; in the experiment on Sam68 (KHDRBS1) it was 0.399; in [17] it was -0.0018; in experiment [18], 0.852. The molecule also returned a z-score in [2] of -0.235. Moreover, in [11], the composite Z-score was -0.362 (inactive).
